21 molecules from the supplement of paper PMC9492666 can be followed below.
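Also: breast cancer cell viability read out with the CCK-8 kit after co-treatment of each compound with the ferroptosis inducer RSL3.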

The test deals with HCC1937. Briefly: relative cell viability, compound + RSL3, vs DMSO (fraction of DMSO control); higher = less growth inhibition. The settings on record: 72 h.
For the molecule `CC1=C(C)C(=O)C(C(CCCCCC(=O)O)c2ccccc2)=C(C)C1=O` (stereo unspecified) [Seratrodast] + COC(=O)c1ccc([C@H]2c3[nH]c4ccccc4c3C[C@H](C(=O)OC)N2C(=O)CCl)cc1 [RSL3], the relative cell viability worked out at 0.948. Take `O=C(O)c1c[nH]c2cc(Cl)c(-c3ccc(C4(O)CCC4)cc3)cc12` + COC(=O)c1ccc([C@H]2c3[nH]c4ccccc4c3C[C@H](C(=O)OC)N2C(=O)CCl)cc1 [RSL3]: the relative cell viability was 0.572. `Cc1ccc(Oc2nc3cc(-c4ccc(-c5ccccc5)cc4)c(Cl)cc3[nH]2)cc1C(=O)O` + COC(=O)c1ccc([C@H]2c3[nH]c4ccccc4c3C[C@H](C(=O)OC)N2C(=O)CCl)cc1 [RSL3]: the relative cell viability stood at 0.538. With `CC(O)(CC(=O)O)CC(=O)O` [Meglutol] + COC(=O)c1ccc([C@H]2c3[nH]c4ccccc4c3C[C@H](C(=O)OC)N2C(=O)CCl)cc1 [RSL3] the figure was 0.443; with `CCCCCCCCCCCC1=C(O)C(=O)C=C(O)C1=O` [Embelin] + COC(=O)c1ccc([C@H]2c3[nH]c4ccccc4c3C[C@H](C(=O)OC)N2C(=O)CCl)cc1 [RSL3], 0.458; with `CCN(CC)CCN(Cc1ccc(-c2ccc(C(F)(F)F)cc2)cc1)C(=O)Cn1c(SCc2ccc(F)cc2)nc(=O)c2c1CCC2` [Darapladib] + COC(=O)c1ccc([C@H]2c3[nH]c4ccccc4c3C[C@H](C(=O)OC)N2C(=O)CCl)cc1 [RSL3], 0.0907.

As to `C=C1C[C@]2(O)O[C@@]3(CC2=C(C)C)[C@@H](C)CC[C@@H]13` [Isocurcumenol] + COC(=O)c1ccc([C@H]2c3[nH]c4ccccc4c3C[C@H](C(=O)OC)N2C(=O)CCl)cc1 [RSL3], the relative cell viability turned out to be 0.612. For the molecule `CC(=O)c1c(C)cc2cccc(O)c2c1O` [Nepodin] + COC(=O)c1ccc([C@H]2c3[nH]c4ccccc4c3C[C@H](C(=O)OC)N2C(=O)CCl)cc1 [RSL3], the relative cell viability came to 0.404. For the molecule `O=S(=O)(Nc1ccc(C(O)(C(F)(F)F)C(F)(F)F)cc1)c1cccs1` + COC(=O)c1ccc([C@H]2c3[nH]c4ccccc4c3C[C@H](C(=O)OC)N2C(=O)CCl)cc1 [RSL3], the relative cell viability was determined as 0.617.

On to `CNC(=O)c1cccc(NC(=O)N2CCC(Oc3ccccc3Cl)CC2)c1` + COC(=O)c1ccc([C@H]2c3[nH]c4ccccc4c3C[C@H](C(=O)OC)N2C(=O)CCl)cc1 [RSL3], for which the relative cell viability worked out at 0.895. Turning to `CN1CC(O)C2=C/C(=N/NC(N)=O)C(=O)C=C21` (stereo unspecified) [Carbazochrome] + COC(=O)c1ccc([C@H]2c3[nH]c4ccccc4c3C[C@H](C(=O)OC)N2C(=O)CCl)cc1 [RSL3], the relative cell viability is 0.451.

Take `O=C(/C=C/c1ccc(/C=C/C(=O)Nc2ccc(C3=NCCN3)cc2)cc1)Nc1ccc(C2=NCCN2)cc1` + COC(=O)c1ccc([C@H]2c3[nH]c4ccccc4c3C[C@H](C(=O)OC)N2C(=O)CCl)cc1 [RSL3]: the relative cell viability worked out at 0.296.

For `O=C(NNc1ccccc1)c1ccncc1` [PluriSln 1] + COC(=O)c1ccc([C@H]2c3[nH]c4ccccc4c3C[C@H](C(=O)OC)N2C(=O)CCl)cc1 [RSL3], the relative cell viability was determined as 0.418. With `CCC(=O)Nc1cccc(Oc2nc(Nc3ccc(N4CCN(C)CC4)cc3OC)ncc2Cl)c1` + COC(=O)c1ccc([C@H]2c3[nH]c4ccccc4c3C[C@H](C(=O)OC)N2C(=O)CCl)cc1 [RSL3] the figure was 0.121; with `O=C(NCCS(=O)(=O)c1ccc(C(F)(F)F)cn1)c1ccc(Cl)cc1` + COC(=O)c1ccc([C@H]2c3[nH]c4ccccc4c3C[C@H](C(=O)OC)N2C(=O)CCl)cc1 [RSL3], 0.362.

Take `COc1cc([C@@H]2Oc3c(O)cc([C@H]4Oc5cc(O)cc(O)c5C(=O)[C@@H]4O)cc3[C@H]2CO)ccc1O` [Silychristin] + COC(=O)c1ccc([C@H]2c3[nH]c4ccccc4c3C[C@H](C(=O)OC)N2C(=O)CCl)cc1 [RSL3]: the relative cell viability is 0.567. Take `Cc1ccc(/C=C2\SC(=S)N(CCCCCC(=O)Nc3ccc(C(=O)O)c(O)c3)C2=O)cc1` + COC(=O)c1ccc([C@H]2c3[nH]c4ccccc4c3C[C@H](C(=O)OC)N2C(=O)CCl)cc1 [RSL3]: the relative cell viability was found to be 0.632.

In the case of `Cc1cccc(Nc2cc(Cl)nc(SCC(=O)O)n2)c1C` [Pirinixic Acid] + COC(=O)c1ccc([C@H]2c3[nH]c4ccccc4c3C[C@H](C(=O)OC)N2C(=O)CCl)cc1 [RSL3], the relative cell viability worked out at 0.603. For `CC[C@@H]1/C=C(\C)C[C@H](C)C[C@H](OC)[C@H]2O[C@@](O)(C(=O)C(=O)N3CCCC[C@H]3C(=O)O[C@H](/C(C)=C/[C@@H]3CC[C@@H](O)[C@H](OC)C3)[C@H](C)[C@@H](O)CC1=O)[C@H](C)C[C@@H]2OC` [Ascomycin] + COC(=O)c1ccc([C@H]2c3[nH]c4ccccc4c3C[C@H](C(=O)OC)N2C(=O)CCl)cc1 [RSL3], the relative cell viability is 0.1. In the case of `CC1CC(OC(=O)C(O)c2ccccc2)CC(C)(C)C1` (stereo unspecified) [Cyclandelate] + COC(=O)c1ccc([C@H]2c3[nH]c4ccccc4c3C[C@H](C(=O)OC)N2C(=O)CCl)cc1 [RSL3], the relative cell viability is 0.808. As for `CC[C@H](C)C(=O)O[C@H]1C[C@@H](C)C=C2C=C[C@H](C)[C@H](CC[C@@H]3C[C@@H](O)CC(=O)O3)[C@H]21` [Lovastatin] + COC(=O)c1ccc([C@H]2c3[nH]c4ccccc4c3C[C@H](C(=O)OC)N2C(=O)CCl)cc1 [RSL3], the relative cell viability was determined as 0.867.
